What was measured:
Experiment in all cases: log2 ratio of Biotin-Ahx-Ub-VS probe labelling (fragment/DMSO); higher = less target engagement (more negative = stronger competition), active = hit call of the paper (q ≤ 0.05, log2 ratio ≤ -1)
Settings in all cases: compound concentration: 200 uM; treatment time: 3 h
USP34 = USP34 (UniProt Q70CQ2)
In short: (§1)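 Labelled DUBs were enriched with NeutrAvidin, digested with LysC and trypsin, and run by diaPASEF LC-MS/MS. The labelling used Biotin-Ahx-Ub-VS at 0.5 µM final for 1 h on HEK293T lysate (495 µg per sample) previously treated in triplicate with fragment at 200 µM or vehicle for 3 h. Values are average log2 fragment/vehicle ratios by unpaired t-test on global-median-normalised Spectronaut quantities of proteins with ≥2 unique peptides.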

USP36 = biological target: T1, USP36 (UniProt Q9P275)
T1 sequence (whole entry): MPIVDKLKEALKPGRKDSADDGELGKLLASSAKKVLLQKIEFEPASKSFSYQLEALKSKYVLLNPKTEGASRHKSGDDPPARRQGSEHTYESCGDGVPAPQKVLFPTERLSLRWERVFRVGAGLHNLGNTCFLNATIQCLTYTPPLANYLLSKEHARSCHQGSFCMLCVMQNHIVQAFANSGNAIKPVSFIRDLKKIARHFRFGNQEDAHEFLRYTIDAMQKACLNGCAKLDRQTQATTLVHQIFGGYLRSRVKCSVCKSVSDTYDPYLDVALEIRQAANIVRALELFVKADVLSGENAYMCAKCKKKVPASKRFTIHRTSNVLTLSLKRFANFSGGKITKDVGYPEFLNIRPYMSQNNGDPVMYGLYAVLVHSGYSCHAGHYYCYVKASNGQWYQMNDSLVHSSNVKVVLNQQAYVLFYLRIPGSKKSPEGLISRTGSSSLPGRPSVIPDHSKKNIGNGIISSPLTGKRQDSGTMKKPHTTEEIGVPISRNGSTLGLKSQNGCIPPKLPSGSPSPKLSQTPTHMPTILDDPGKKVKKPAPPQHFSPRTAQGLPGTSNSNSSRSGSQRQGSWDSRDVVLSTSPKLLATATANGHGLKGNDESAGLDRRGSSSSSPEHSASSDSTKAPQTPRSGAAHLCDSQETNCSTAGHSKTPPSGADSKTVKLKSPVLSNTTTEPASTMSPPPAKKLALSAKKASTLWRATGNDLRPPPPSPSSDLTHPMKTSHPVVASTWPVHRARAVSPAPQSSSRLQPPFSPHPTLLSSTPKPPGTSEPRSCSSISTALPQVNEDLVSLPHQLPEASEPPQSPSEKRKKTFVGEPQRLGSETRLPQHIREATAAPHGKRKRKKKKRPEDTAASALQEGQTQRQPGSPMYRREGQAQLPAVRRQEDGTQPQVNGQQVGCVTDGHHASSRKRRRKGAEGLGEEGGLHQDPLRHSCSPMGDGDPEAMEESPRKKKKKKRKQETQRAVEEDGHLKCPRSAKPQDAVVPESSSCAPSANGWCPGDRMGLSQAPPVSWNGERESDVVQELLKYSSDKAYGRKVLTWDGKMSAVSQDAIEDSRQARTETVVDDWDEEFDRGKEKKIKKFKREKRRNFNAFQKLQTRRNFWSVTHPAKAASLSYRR
In short: as §1

USP38 = biological target: T2, USP38 (UniProt Q8NB14)
T2 sequence (whole entry): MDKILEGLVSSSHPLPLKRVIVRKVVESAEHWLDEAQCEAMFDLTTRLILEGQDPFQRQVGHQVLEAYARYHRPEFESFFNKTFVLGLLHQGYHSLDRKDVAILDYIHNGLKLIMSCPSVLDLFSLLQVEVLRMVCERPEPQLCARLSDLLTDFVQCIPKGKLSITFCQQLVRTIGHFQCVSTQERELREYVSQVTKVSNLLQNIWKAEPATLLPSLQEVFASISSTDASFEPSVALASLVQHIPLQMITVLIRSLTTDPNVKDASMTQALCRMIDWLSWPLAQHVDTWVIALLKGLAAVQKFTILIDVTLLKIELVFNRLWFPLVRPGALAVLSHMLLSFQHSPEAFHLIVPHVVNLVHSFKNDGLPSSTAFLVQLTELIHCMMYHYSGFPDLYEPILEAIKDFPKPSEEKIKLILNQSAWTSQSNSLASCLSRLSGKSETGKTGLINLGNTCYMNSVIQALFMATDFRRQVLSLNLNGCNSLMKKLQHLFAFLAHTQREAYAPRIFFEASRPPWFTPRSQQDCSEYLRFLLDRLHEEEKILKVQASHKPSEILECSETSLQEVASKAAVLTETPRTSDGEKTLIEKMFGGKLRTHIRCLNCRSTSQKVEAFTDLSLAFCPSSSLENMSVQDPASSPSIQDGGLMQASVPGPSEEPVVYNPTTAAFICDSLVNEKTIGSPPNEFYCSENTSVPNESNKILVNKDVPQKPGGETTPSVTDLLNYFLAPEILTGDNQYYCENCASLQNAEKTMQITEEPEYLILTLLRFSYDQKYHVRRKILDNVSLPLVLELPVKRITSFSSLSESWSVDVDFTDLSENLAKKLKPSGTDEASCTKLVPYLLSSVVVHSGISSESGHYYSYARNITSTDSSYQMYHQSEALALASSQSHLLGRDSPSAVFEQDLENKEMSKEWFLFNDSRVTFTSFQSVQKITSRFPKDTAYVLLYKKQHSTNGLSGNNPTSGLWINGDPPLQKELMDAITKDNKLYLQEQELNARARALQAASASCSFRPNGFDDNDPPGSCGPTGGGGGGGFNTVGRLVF
In short: as §1

USP39 = biological target: T3, USP39 (UniProt Q53GS9)
T3 sequence (whole entry): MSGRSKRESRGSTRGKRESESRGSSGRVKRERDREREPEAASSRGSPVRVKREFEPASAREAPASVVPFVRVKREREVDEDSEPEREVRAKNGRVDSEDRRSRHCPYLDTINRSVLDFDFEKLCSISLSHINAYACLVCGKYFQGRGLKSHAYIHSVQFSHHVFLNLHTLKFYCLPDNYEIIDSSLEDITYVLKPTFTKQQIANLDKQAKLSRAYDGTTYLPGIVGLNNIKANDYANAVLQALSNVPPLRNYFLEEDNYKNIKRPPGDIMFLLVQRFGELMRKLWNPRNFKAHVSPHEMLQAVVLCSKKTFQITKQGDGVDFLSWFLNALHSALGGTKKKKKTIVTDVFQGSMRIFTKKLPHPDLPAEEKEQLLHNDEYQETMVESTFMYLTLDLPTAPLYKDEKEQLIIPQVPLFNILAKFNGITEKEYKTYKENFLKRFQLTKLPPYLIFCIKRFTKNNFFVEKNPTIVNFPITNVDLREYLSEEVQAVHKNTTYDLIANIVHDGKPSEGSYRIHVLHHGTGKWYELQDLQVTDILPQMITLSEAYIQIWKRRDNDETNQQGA
In short: as §1

USP4 = biological target: T4, USP4 (UniProt Q13107)
T4 sequence (whole entry): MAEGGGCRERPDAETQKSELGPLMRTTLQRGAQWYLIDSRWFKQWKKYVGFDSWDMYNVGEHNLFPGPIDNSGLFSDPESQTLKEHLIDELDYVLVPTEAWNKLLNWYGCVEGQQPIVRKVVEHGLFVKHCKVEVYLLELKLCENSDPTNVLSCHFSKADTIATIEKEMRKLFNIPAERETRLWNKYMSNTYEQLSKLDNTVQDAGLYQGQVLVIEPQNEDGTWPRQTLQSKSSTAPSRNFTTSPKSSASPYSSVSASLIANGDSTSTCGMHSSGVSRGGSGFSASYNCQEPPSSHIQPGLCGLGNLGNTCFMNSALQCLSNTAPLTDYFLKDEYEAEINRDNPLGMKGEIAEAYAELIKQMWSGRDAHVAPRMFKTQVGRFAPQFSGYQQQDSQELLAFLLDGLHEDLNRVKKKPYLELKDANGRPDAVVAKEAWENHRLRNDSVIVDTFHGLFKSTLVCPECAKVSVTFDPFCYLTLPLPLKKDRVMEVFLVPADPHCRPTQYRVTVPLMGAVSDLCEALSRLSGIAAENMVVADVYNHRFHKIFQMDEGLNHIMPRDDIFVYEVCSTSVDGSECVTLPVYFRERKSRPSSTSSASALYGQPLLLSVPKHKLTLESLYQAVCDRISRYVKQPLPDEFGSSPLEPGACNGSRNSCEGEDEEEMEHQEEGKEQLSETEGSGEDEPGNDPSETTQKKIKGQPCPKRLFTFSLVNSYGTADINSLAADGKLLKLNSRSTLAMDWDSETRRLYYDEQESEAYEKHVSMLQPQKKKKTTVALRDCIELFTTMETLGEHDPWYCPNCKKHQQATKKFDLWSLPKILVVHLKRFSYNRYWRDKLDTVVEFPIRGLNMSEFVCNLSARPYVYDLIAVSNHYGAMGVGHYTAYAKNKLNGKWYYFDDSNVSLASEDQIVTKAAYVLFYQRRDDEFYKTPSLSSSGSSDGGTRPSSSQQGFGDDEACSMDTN
In short: as §1

Measured: log2 ratio of Biotin-Ahx-Ub-VS probe labelling

Sequence of USP34 (Q70CQ2 whole entry, the tested form may be a part): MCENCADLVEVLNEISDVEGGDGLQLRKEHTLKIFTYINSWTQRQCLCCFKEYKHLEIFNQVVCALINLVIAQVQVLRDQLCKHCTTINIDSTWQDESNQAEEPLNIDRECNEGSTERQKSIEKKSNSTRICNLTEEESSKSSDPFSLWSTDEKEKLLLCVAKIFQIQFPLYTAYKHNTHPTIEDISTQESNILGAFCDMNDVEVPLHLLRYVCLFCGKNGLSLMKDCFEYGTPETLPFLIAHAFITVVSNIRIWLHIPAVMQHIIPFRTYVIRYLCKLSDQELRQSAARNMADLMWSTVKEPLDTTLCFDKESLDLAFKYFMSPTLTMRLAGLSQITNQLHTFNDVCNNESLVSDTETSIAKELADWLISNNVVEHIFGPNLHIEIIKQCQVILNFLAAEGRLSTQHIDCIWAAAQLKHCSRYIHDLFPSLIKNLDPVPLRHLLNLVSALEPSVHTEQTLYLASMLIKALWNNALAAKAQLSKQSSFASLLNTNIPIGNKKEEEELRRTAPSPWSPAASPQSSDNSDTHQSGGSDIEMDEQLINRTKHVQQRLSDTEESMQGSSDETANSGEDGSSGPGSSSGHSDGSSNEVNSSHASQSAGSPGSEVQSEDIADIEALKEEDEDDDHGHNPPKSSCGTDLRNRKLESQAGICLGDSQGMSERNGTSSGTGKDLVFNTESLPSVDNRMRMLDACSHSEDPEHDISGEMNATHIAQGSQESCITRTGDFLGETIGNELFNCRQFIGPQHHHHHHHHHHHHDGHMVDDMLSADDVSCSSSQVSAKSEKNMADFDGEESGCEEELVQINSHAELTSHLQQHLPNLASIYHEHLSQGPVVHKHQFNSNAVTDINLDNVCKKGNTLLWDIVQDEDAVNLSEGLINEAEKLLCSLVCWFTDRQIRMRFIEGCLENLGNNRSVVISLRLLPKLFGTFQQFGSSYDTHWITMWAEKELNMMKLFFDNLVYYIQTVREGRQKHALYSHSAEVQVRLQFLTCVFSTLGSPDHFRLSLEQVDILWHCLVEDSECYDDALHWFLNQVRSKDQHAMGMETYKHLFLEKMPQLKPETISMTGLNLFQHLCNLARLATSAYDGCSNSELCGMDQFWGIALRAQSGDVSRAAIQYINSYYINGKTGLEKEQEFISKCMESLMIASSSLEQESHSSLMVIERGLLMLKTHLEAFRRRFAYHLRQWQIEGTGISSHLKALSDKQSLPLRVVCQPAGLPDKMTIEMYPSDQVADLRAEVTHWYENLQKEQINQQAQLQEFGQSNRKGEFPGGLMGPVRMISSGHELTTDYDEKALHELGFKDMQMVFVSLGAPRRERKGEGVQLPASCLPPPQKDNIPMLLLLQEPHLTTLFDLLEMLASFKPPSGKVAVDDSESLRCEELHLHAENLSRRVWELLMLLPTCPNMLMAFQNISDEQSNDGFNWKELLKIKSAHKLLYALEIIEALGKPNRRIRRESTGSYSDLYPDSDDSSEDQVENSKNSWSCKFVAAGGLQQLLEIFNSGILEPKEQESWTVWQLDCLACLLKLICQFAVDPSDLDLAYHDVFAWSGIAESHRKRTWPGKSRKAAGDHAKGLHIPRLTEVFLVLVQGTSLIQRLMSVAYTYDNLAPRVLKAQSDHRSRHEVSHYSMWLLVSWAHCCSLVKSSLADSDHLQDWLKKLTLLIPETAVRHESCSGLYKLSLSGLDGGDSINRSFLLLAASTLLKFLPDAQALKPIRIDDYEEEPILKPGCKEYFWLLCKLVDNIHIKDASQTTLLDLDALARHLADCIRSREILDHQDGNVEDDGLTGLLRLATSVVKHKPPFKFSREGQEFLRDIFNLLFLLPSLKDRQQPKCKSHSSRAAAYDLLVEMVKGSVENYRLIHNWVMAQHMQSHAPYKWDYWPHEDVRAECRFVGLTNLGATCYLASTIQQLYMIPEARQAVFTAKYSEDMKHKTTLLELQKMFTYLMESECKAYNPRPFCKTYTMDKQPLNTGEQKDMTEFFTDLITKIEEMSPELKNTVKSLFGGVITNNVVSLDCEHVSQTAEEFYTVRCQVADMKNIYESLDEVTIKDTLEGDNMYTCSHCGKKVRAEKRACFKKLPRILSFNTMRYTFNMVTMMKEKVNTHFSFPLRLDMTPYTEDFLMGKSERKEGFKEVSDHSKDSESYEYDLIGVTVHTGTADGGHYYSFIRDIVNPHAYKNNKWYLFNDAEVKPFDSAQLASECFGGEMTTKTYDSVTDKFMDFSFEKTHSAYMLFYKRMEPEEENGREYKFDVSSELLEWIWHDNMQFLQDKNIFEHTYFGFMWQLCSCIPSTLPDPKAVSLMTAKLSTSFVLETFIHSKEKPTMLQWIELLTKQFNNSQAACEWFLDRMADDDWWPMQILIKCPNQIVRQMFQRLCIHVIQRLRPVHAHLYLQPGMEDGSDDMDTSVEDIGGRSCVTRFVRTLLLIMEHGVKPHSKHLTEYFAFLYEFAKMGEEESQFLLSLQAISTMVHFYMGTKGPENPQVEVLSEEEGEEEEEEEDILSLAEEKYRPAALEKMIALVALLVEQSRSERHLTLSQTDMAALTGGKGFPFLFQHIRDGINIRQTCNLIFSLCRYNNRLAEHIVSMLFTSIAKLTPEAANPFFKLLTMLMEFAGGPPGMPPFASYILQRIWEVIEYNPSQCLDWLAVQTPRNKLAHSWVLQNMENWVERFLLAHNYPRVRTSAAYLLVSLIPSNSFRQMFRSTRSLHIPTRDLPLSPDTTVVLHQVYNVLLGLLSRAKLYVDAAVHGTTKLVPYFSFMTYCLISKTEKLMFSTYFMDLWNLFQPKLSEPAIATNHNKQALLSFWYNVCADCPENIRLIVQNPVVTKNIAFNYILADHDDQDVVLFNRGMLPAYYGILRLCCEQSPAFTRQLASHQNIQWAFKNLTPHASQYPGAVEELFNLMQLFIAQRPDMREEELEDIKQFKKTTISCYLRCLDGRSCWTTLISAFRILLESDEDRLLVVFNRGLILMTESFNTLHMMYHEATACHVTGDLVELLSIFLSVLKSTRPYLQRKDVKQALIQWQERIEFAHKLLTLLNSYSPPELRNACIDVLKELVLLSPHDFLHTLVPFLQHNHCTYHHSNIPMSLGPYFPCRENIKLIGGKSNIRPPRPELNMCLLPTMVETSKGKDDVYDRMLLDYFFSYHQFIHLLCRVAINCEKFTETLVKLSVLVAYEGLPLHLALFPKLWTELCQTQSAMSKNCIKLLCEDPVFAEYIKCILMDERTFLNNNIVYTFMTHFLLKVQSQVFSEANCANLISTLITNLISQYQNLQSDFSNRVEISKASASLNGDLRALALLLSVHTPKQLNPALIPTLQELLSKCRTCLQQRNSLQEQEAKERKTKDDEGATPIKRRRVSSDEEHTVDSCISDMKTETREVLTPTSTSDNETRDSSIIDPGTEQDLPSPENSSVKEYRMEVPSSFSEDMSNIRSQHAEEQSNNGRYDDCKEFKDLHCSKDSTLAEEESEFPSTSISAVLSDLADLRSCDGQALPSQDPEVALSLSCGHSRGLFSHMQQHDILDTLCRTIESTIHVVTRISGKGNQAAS

Cc1ccc2nnc(CNC(=O)CCl)n2c1
inactive: USP34 -0.0797 | USP36 -0.0909 | USP38 -0.0516 | USP39 -0.108 | USP4 0.17

Reference: the supplement of paper PMC11732987, “Enantioselective OTUD7B fragment discovery through chemoproteomics screening and high-throughput optimisation” (Communications Chemistry, 2025)
